According to PubChem BioAssay AID1981 (Southern Research Specialized Biocontainment Screening …, 2009):
Among all 2,200 compounds or so, about 480 (22%) were called active. These entries were drawn from the full list. Results with a measured potency or affinity are listed apart. Unmarked numbers belong to inactive results. The rule behind the calls is not given here.

Assay: S. Typhimurium GFP fluorescence dose response in modified counterscreen for PhoP regulon inhibitor project (AID 1981);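 note: 0% = induced DMSO wells and 100% = uninduced wells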
Conditions: 4 h; series mostly up to 150 µM; inhibition: at the top concentration

First: CCSc1nnc(NC(=O)Cc2cccc(OC)c2)s1
Second: COc1cc(NC(=O)CSc2nnnn2Cc2ccc3c(c2)OCO3)cc(OC)c1
The “inhibition” value of the first is lower: -15.9% for the first, 7.32% for the second.

First: Nn1c(COc2cccc(Br)c2)nnc1SCC(=O)N1CCc2ccccc2C1
Second: CCOc1ccc(OCc2ccc(C(=O)N3CCc4ccccc4C3)o2)cc1
The “inhibition” value of the first is lower: -19.6% for the first, 2.33% for the second.

Going from `CCCc1cc(=O)oc2cc(OCC(=O)N3CCc4ccccc43)ccc12` to `c1ccc2c(c1)CCN(c1ncnc3c1[nH]c1ccccc13)C2`, the “inhibition” value rises from -17.5% to 5.41%.

First: O=[N+]([O-])c1cccc(CN(CCO)Cc2ccccc2)c1
Second: O=Cc1cn(Cc2ccccc2[N+](=O)[O-])c2ccccc12
The “inhibition” value of the first is higher: 2.79% for the first, -16.4% for the second.

Going from `COCCNC(=O)c1ccccc1NS(=O)(=O)c1ccc(Br)s1` to `COCCNC(=O)c1ccc(C(=O)NCCOC)s1`, the “inhibition” value rises from -10.8% to -3.43%.

First: O=C(OCc1nnc(-c2ccccc2)o1)c1ccc(S(=O)(=O)NCc2ccco2)cc1
Second: COc1ccc(Nc2nc(NCc3ccco3)nc(N/N=C/c3ccccc3Cl)n2)cc1
The “inhibition” value of the first is lower: -7.31% for the first, -2.36% for the second.

Going from `COc1ccc(Cl)cc1NC(=O)C(C)OC(=O)c1ccc(NS(=O)(=O)c2ccc3[nH]c(=O)[nH]c3c2)cc1` (stereo not given) to `COc1cc(OC)c(C(=O)Nc2ccc(S(=O)(=O)Nc3ncccn3)cc2)cc1OC`, the “inhibition” value falls from 33.5% to -1.93%.

Compared with `O=C(C(=O)N1CCc2ccccc2C1)N1CCc2ccccc2C1`, `O=C(Nc1ccsc1C(=O)NC1CCCCC1)c1ccccc1` is lower in “inhibition” value: -2.68% for the first, -6.29% for the second.

First: CC(C)(C)c1ccc(C(=O)NC(=S)NCc2cccnc2)cc1
Second: COc1nccnc1NS(=O)(=O)c1ccc(NC(=S)NC(=O)c2cccnc2)cc1
The “inhibition” value of the first is lower: -9.06% for the first, -4.58% for the second.

Compared with `CCn1c2ccccc2c2cc(NC(=O)C(C)Oc3ccccc3)ccc21` (stereo not given), `O=C(CSCc1ccccc1)N/N=C/c1ccccc1OCc1ccccc1` is higher in “inhibition” value: -7.23% for the first, -1.35% for the second.

Compared with `O=C(NCc1cn2ccsc2n1)Nc1ccc(Cl)cc1`, `Cc1ccc(NC(=S)NC(NC(=O)c2ccco2)C(Cl)(Cl)Cl)cc1` (stereo not given) is lower in “inhibition” value: 2.35% for the first, 0.18% for the second.

Going from `C/C(=C\c1ccco1)C1Nc2cccc3cccc(c23)N1` to `CC(C)(C)c1ccc(C2CC2C(=O)N/N=C\c2cc3ccccc3nc2Cl)cc1` (stereo not given), the “inhibition” value falls from 26.3% to -2.95%.

First: Cc1ccc(C(=O)NCC(=O)NCC(=O)OCC(=O)c2ccc([N+](=O)[O-])cc2)cc1
Second: CCOc1ccc(NC(=O)c2ccc(NC(=O)COC(=O)Cc3ccccc3)cc2)cc1
The “inhibition” value of the first is lower: 5.29% for the first, 7.61% for the second.

First: CCCCn1c(-c2ccccc2)nc2c(=O)n(C)c(=O)[nH]c21
Second: Cc1[nH]n(-c2ccccc2)c(=O)c1-c1ccc(Cl)cc1
The “inhibition” value of the first is lower: 0.02% for the first, 11.1% for the second.

Compared with `O=C(Cn1nc(Cl)nc1Cl)c1ccc2c(c1)OCCO2`, `CN(C)CCCN(C(=O)CCc1ccccc1)c1nc2ccc(Cl)cc2s1` is higher in “inhibition” value: -23.9% for the first, -0.98% for the second.

Going from `Cc1ccc2c(c1)C1CN(C)CCC1N2C(=O)COc1ccc(S(=O)(=O)N2CCOCC2)cc1` (stereo not given) to `Cc1ccc(-n2ncc3c(N4CCN(c5ccccc5)CC4)ncnc32)c(C)c1`, the “inhibition” value rises from -9.64% to 0.31%.

Going from `N#Cc1ccc(CSc2nnc(-c3ccncc3)n2CCc2ccccc2)cc1` to `Nc1nc2ccccc2n1/N=C/c1ccc(-c2ccccc2)o1`, the “inhibition” value rises from -2.17% to 5.57%.

Going from `O=C(Nc1ccccn1)NC1CCCCC1` to `c1ccc(C2(CNc3ccccn3)CCCC2)cc1`, the “inhibition” value rises from -21.8% to -0.33%.

Compared with `COc1ccc(-c2ccc(-c3noc(-c4cccs4)n3)c(OC)n2)cc1`, `COc1ccc(N2C(=O)CC(Sc3nc(C)c4c(n3)CCCC4)C2=O)cc1` (stereo not given) is lower in “inhibition” value: 11.8% for the first, -5.07% for the second.

Compared with `CCn1cc(C(C)(C)C)c(C#N)c1NC(C)=O`, `COC(=O)c1cc(C#N)c(Oc2ccc(F)cc2)nc1C` is lower in “inhibition” value: 15.8% for the first, -11.3% for the second.

Going from `Cc1c(C(c2cccc([N+](=O)[O-])c2O)c2c(C)n(C)n(-c3ccccc3)c2=O)c(=O)n(-c2ccccc2)n1C` to `CN1C(=O)CC(P(=O)(c2ccccc2)c2ccccc2)N(C)C1=O` (stereo not given), the “inhibition” value falls from 1.78% to -0.81%.

Going from `O=C(CCNS(=O)(=O)c1cccc2nsnc12)NCc1cccs1` to `O=C(CC1SC(=NCc2ccccc2)NC1=O)Nc1ccccc1` (stereo not given), the “inhibition” value falls from 8.47% to -21.5%.

First: CCOC(=O)C1=C(C)NC(SCc2cc(=O)[nH][nH]2)=C(C#N)C1c1cccs1 (stereo not given)
Second: CC(C)c1ccc(C2NC(=O)NC3=C2CCc2ccccc23)cc1 (stereo not given)
The “inhibition” value of the first is higher: -1.12% for the first, -9.82% for the second.

Going from `COc1ccc(N2C(=O)C3CCCN3C2c2cccc(C)c2)cc1Cl` (stereo not given) to `COc1c(Cl)cnn(-c2ccc(C)cc2)c1=O`, the “inhibition” value rises from -1.71% to 5.85%.

Going from `Cc1ccn2cc(CSc3ccccc3N)nc2c1` to `O=C(CN1CC(c2ccccc2)CC1=O)N/N=C/c1cc(Br)ccc1O` (stereo not given), the “inhibition” value rises from -21.6% to 37.5%.

Compared with `Cc1cccc2cc(C#N)c(N3CCN(C)CC3)nc12`, `CCOC(=O)N1CCN(C(=O)C(NC(=O)c2ccc(CC)cc2)C(C)C)CC1` (stereo not given) is lower in “inhibition” value: -17.3% for the first, -18.7% for the second.

First: O=C(NC1CCCCC1)C(c1ccncc1)N(CC1CCCO1)C(=O)C(F)(F)F (stereo not given)
Second: Cc1nn(C)c(C)c1S(=O)(=O)N1CCC(C(=O)NC2CCCCC2)CC1
The “inhibition” value of the first is higher: -3.18% for the first, -14.5% for the second.

For `O=C(c1ccccc1)c1c2c(cc3sc4ccccc4[n+]13)-c1cccc3cccc-2c13`, the “inhibition” value was 18%.
